MARV entry inh – qHTS for inhibitors of binding or entry into cells for Marburg Virus | Marburg virus pseudotyped entry inhibition, cell reporter | Potency, µM (series often up to 37.8 µM), for the others: top-dose activity change, negative = inhibition, hits mostly inhibitors | hit rate 1.8% among 300,000; calls by dose curve; tested in HEK293 cells
HCV inhibitor – qHTS Assay for Inhibitors of Hepatitis C Virus (HCV); Potency, µM (top dose mostly 41.8 µM), for the others: at the highest dose activity change, negative = inhibition, hits mostly inhibitors; hit rate 3.4% among 340,000; AID 651820, 2012; Huh7.5.1 HCVcc-Cre infection, luciferase reporter, 44 h
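Whole-lifecycle infectious HCVcc-Cre system; cells 1,000/well, compound then virus (~0.5 moi) added 4 h after plating, 44 h culture. Luciferase read 15 sec following 15 min substrate incubation, room temp.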
RE007 growth inh – qHTS Assay for Inhibitors of the HIV-1 protein Vpr. S. pombe RE007 Vpr strain, BacTiter-Glo ATP luminescence, 24 h. Potency, µM (doses to about 92.2 µM), for the others: at the highest dose activity change, negative = less growth, usual class: inhibitors. hit rate 0.21% among 360,000. AID 651644, 2012; active means well fitted falling curve with a large enough effect; inconclusive means small, poorly fitted or top-dose-only effect; inactive means no such curve, though single readings can be large or run the other way; further: nearly all actives have a fitted effect of over 50% in size
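Fission yeast RE007 carrying one integrated HIV-1 vpr copy, seeded at OD 0.01 in PMG+AL medium with 23 nL pinned compound. Grown 24 h at 30 degrees; viability read by BacTiter-Glo luminescence after 5 min.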
Lassa entry inh – qHTS for Inhibitors of binding or entry into cells for Lassa Virus. Lassa virus pseudotype entry inhibition, cell reporter. Potency, µM (titrated, usually from 37.9 µM), without a hit: at the top dose activity change, negative = inhibition, usual class: inhibitors. hit rate 1.2% among 300,000; calls by dose curve; tested in HEK293 cells; further: nearly all actives have a fitted effect of over 50% in size
Sm TGR inh – qHTS Assay for the Inhibitors of Schistosoma Mansoni Peroxiredoxins; Schistosoma mansoni thioredoxin glutathione reductase (TGR), Q962Y6; purified TGR, DTNB reduction, TNB absorbance 405 nm; Potency, µM (doses to about 114 µM), inactives show at the top dose activity change, negative = inhibition, usual class: inhibitors; hit rate 3% among 360,000; further: nearly all actives have a fitted effect of over 60% in size
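TGR 20 nM + NADPH 100 uM (dispensed conc.), cpd preinc 15 min RT; start with NADPH (500 uM addition) then DTNB (15 mM addition). Kinetic TNB absorbance, 405 nm filter. Four-parameter Hill fit across titration.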
FMDV inh – High Throughput Screening for Foot and Mouth Disease Virus Antivirals; FMDV antiviral cell-based qHTS; Potency, µM (doses to about 57.9 µM), for inactives: top-dose activity change, negative = inhibition, actives largely listed as inhibitors; hit rate 1.2% among 410,000; AID 1159524, 2015; calls by dose curve; tested in HEK293T cells; further: read-out not given here; nearly all actives have a fitted effect of over 45% in size
Starred values were filed as active, the others as inactive; ? = inconclusive; . = no result shown; [ ] = another dose, or the depositor's remark. Only some compounds are listed: those with a hit (about 7.2% of all), similar ones and a draw of the others. Unless noted, the call rests on the fitted dose curve; in most records, active means well fitted curve in the direction sought with a large enough effect; inconclusive means small, poorly fitted or top-dose-only effect, or another doubt; inactive means no such curve, though single readings can be large; an effect the other way counts as inactive or inconclusive. On the % scale 0 is the no-effect control and ±100 the full control effect; potency means the concentration at half of the fitted maximal effect.

SMILES	MARV entry inh	HCV inhibitor	RE007 growth inh	Lassa entry inh	Sm TGR inh	FMDV inh
COc1ccc(CCNc2nc3cc(OC)c(OC)cc3c3nc(-c4ccccc4)nn23)cc1OC	12%[46.1 µM]	.	.	.	-7%	4.5µM*
Cc1cccc(Oc2nc(-c3ccccc3)cc(C)c2S(C)(=O)=O)c1C	?	10µM*	4%	?	8%	?
CCN(CC)CCCN1C=C2C(=O)C(C)(OC(=O)C3CCCC3)C(=O)C=C2C=C1c1ccsc1 (centres undefined)	?	3%	0%	.	50µM*	3%
Cc1ccccc1CN1CCNC(=O)C1CC(=O)O (centres undefined)	.	6%	-9%	.	25µM*	-19%
CCC(=O)c1ccc(OCC(=O)Nc2cccc(S(=O)(=O)N(C)c3ccccc3)c2)cc1	.	11µM*	2%	.	3%	?
CC(=O)c1cccc(NC(=S)NC(=O)c2ccc(Cl)cc2)c1	?	-22%	6%	-3%	-20%	53%
CC(=O)N(/N=C/c1ccc([N+](=O)[O-])o1)c1nc2ccccc2c(=O)n1-c1ccccc1	.	-24%	-3%	.	40µM*	-2%
O=c1ccc2[n+]([O-])c3ccc(O)cc3oc-2c1	.	12%	0%	.	2.2µM*	-21%
Cc1ccc(-n2c(=O)c3sc4ccccc4c3n(CC(=O)NC3CCCC3)c2=O)cc1C	0%[46.1 µM]	.	.	1%[46.1 µM]	1%	-11%
COc1ccc(CNS(=O)(=O)c2cc(C(=O)Nc3cc(Cl)cc(Cl)c3)ccc2F)cc1	.	.	.	-14%[46.1 µM]	13%	-9%
COc1cccc(CC(=O)Nc2ccc(S(=O)(=O)N3CCCCC3)cc2)c1	10µM*	?	8%	?	.	15%
CCN(c1ccccc1)S(=O)(=O)c1ccc(OC)c(NC(=O)Cc2ccc(F)cc2)c1	.	?	-8%	.	-10%	11%
Cc1ccc(S(=O)(=O)N2CCCCC2)cc1NC(=O)CN1CCCC1c1cccs1 (centres undefined)	.	.	-3%	.	.	-21%
CSc1ccccc1C(=O)OCC(=O)Nc1c(C)n(C)n(-c2ccccc2)c1=O	.	.	-5%	.	.	-27%
Cn1c(=O)c2ncn(CC(=O)Nc3cccc(-c4nc5ccccc5s4)c3)c2n(C)c1=O	?	10µM*	1%	?	1%	15%
Cc1ccccc1NC(=O)NCC1CCN(c2ccc(S(=O)(=O)N3CCOCC3)cc2)CC1	-6%	35µM*	-11%	-16%	-2%	?
CCc1cccc(NC(=O)C2CCCN(c3ncnc4c3nc3n4CCCCC3)C2)c1 (centres undefined)	?	11µM*	-16%	?	-10%	?
Cc1cc(C)n(-c2nc(NCC(C)O)c3c4c(sc3n2)CCCC4)n1 (centres undefined)	?	5.6µM*	10%	?	10%[11.4 µM]	-22%
COc1ccc(-c2noc(-c3ccc(N4CCCCC4C)c([N+](=O)[O-])c3)n2)cc1OC (centres undefined)	9%[46.1 µM]	.	.	5%[46.1 µM]	5%	-14%
CCC(Oc1ccccc1)C(=O)Nc1ccccc1C(=O)N1CCCCC1 (centres undefined)	11µM*	.	2%	?	7%	?
COc1ccc(OC)c(-c2cc(C(=O)Nc3c(C)nn(Cc4ccc(Cl)cc4)c3C)no2)c1	?	14µM*	4%	?	0%	?
Clc1ccccc1N1CCN(Cc2ccc3c(c2)OCO3)CC1	.	?	-23%	.	9%	-24%
CC1CCN(C(=O)c2ccc(N3CCOCC3)c([N+](=O)[O-])c2)CC1	.	3%	-14%	.	.	26%
O=[N+]([O-])C1=CC=C2C(=NC3(CCCCC3)N2O)C1=NCCc1ccccc1	23%[46.1 µM]	12%	6%	-1%	45µM*	-24%
COCc1cc(C)nc2sc3c(=O)n(-c4ccccc4C(F)(F)F)nnc3c12	.	.	.	11%[46.1 µM]	0%	?
SMILES	MARV entry inh	HCV inhibitor	RE007 growth inh	Lassa entry inh	Sm TGR inh	FMDV inh
CN(CCC#N)C(=O)CSc1nnc(-c2ccco2)n1N	4%[46.1 µM]	10%	5%	?	0%	2%
COc1ccc(N2CCN(c3oc(COc4ccccc4)nc3C#N)CC2)cc1	-9%	-19%	-2%	?	6%	-4%
CC(C)(CO)Nc1nc(N2CCCC2)nc(N2CCCC2)n1	?	?	-30%	0%	-18%	-28%
CCOC(=O)C1(CCOc2ccccc2)CCN(Cc2ccccc2O)CC1	?	?	-7%	-6%[46.1 µM]	.	-29%
CCn1c(NCc2c[nH]c3ccccc23)nc2ccccc21	11µM*	-25%	6%	-9%	.	26%
COc1cc(/C=C2/C(=O)NC(=O)N(c3ccc(C)cc3)C2=O)cc(OC)c1OC	0%[14.2 µM]	7%	5%	3%	?	?
CSc1sc(-c2n[nH]c(=S)n2C)c2c1C=CCC2	22%	?	-3%	?	25µM*	22%
Cc1ccc(CNc2nc(CN3CCN(C=O)CC3)nc3ccccc23)o1	.	.	.	.	.	-3%
COc1ccc2c(c1)C(=O)[C@@H](OC(=O)Nc1cc(OC)c(OC)c(OC)c1)[C@H](c1ccc(OC)c(Br)c1)O2	-21%[14.2 µM]	.	.	.	.	.
Cc1ccc(C)c(N2CCN(C(=O)c3ccc4nc(N5CCOCC5)sc4c3)CC2)c1	.	-20%	21%	.	-25%	0%
Cc1c(N=C2N=C(NC(=O)c3cccs3)c3ccccc32)c(=O)n(-c2ccccc2)n1C	?	10µM*	23%	?	2%	?
NC(=O)C1=C[C@@H](c2ccccc2)C[C@@H](OCc2ccc(CO)cc2)O1	.	9%	-6%	.	50µM*	-18%
